± gives the standard deviation. The full ranking holds about 5,500 sequences; the median of “pre-steady-state target cleavage rate” is about 0.1, and the highest 2% start at about 0.64. The full list was thinned out, with the highest values kept by preference.
Tested on: MIWI (PIWIL1) piRISC loaded with piRNA #2 (30 nt)
Assay: pre-steady-state target cleavage rate (min^-1); MIWI and MILI are mouse PIWI proteins and EfPiwi is from a freshwater sponge; tags in brackets are library labels; higher = faster piRNA-guided slicing of the target
Details: guide: piRNA #2 5'p-UUAGGUAACCCAGUAGAUCCAGAGGAAUUC; auxiliary factor: 500 nM mouse GTSF1
Procedure: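 Cleave-'n-Seq: a library of target RNAs (target site embedded in constant flanks, ACAGCATTCCGCGTTAGTGATATCCG... 5' flank; DNA-blocked outside the site) at 0.1 nM was incubated with 1 nM active mouse MILI or MIWI piRISC (synthetic 5'-monophosphorylated piRNA guide) with or without 500 nM mouse GTSF1 at 33 °C for 1 min to 16 h. Uncleaved targets were sequenced and normalised to non-target controls, and the pooled three trials were fitted to a burst-and-steady-state model to give the pre-steady-state cleavage rate (min^-1; k3 is constrained to at most 1e-4). Sequence is the target site only; target names encode pairing extent (gX:gY) and contiguous / 1-mismatch / 2-mismatch / bulge geometry. Fits with R² ≤ 0 are excluded.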

Sequence	pre-steady-state target cleavage rate
GAAUUCCUCUCGAUCAACUGGGUUACCUAA	0.63 ± 0.051
CAAUUCCUCUCGAUCUACUGGGUUACCUUA	0.69 ± 0.056
CUUAUCCUCUGGAUCUACAGGGUUUCCUAA	0.119 ± 0.02
CAAUUCCUCUGGUUCUACUGGGUUACCUUA	0.475 ± 0.066
CAAUUCCAUCUGGAUCUACUGGGUUACCUAA	0.568 ± 0.064
CUUAUCCUCUGGAUCUACUCGGUUACCUAA	0.0981 ± 0.018
CUUAUCCACUGCAUCUACUGGGUUACCUAA	0.314 ± 0.018
CUAUUCCUCUGGUUCUACUGGGUUUCCUAA	1.05 ± 0.44
CUAUUCCUCUGGAUCUACUGGGUUUCCUAA	0.344 ± 0.053
CAAUUCCUCAGGAUCUACUGGGUUACGUAA	0.594 ± 0.058
GAUUUCCUCUGGAUCUACUGGGUUACCUAA	0.183 ± 0.042
CUUAUCCUCUCGAUGUACUGGGUUACCUAA	0.498 ± 0.03
CUAUUCCUCUUGGAUCUACUGGGUUACCUAA	0.433 ± 0.046
CUUAACCUCUGAAUCUACUGGGUUACCUAA	0.158 ± 0.019
GAUUUCCUCAGGAUCUACUGGGUUACCUAA	0.459 ± 0.046
CAAUUCCUCUAGAUCUACUGGGUUACCUAA	0.807 ± 0.047
CAAUUCCUCUCGAUCUACUGGGUAACCUAA	0.476 ± 0.058
CUUAAGGGCUGGAUCUACUGGGUUACCUAA	0.159 ± 0.037
CUAUUCCACUGGAUCUACUGGGUUUCCUAA	0.448 ± 0.066
CUAUUCCUCUAGAUCUACUGGGUUACCUAA	0.67 ± 0.042

Sequence	pre-steady-state target cleavage rate
GAAUUCCACUGGAUCUACUCGGUUACCUAA	0.193 ± 0.022
CUUAACCACUGGAUCUACUGGGUUACGUAA	0.402 ± 0.031
CUUUUCCACUGGAUCUACAGGGUUACCUAA	0.248 ± 0.016
CUUAAGGUCUUGGAUCUACUGGGUUACCUAA	0.291 ± 0.03
CUUAUCCUCUGGAUCUACUGAGUUACCUAA	0.779 ± 0.05
CAAUUCCUCUCGAUCUACUGGGUUACGUAA	0.885 ± 0.061
CAAUUCCUCUCGAUCUACUGCGUUACCUAA	0.907 ± 0.084
CAAUUCCUCUUGGAUCUACUGGGUUACCUAA	0.358 ± 0.046
CUUAUGCUCUGGAUCUACUGGGUUACGUAA	0.534 ± 0.042
CUUUUCCUCUCGAUCAACUGGGUUACCUAA	0.553 ± 0.039
CUAUUCCUCUGGAUCUACUGCGUUACGUAA	0.539 ± 0.08
CUAUUCCUCUGGAACUACUGGGUUACGUAA	0.47 ± 0.031
CAAUUCCUCUGCAUCUACUGCGUUACCUAA	0.666 ± 0.058
GAAUUCCUCUCGAUCUACUCGGUUACCUAA	0.123 ± 0.018
GAAUUCCUCUGGAUCUUCUGGGAUACCUAA	0.108 ± 0.018
CAUAACCUCUGGAUCUACUGGGUUACCUAA	0.234 ± 0.033
CUUAAGCUCCUGGAUCUACUGGGUUACCUAA	0.181 ± 0.021
CAAUUCCUCUGGAUCUACUGGGUUAGCCUAA	0.651 ± 0.079
GAAUUCCUCUGGAUUCUACUGGGUUACCUAA	0.224 ± 0.036
CUUAAGGAGACCUUCCUACUGGGUUACCUAA	0.00294 ± 0.0029
